For 40 compounds, outcome results are on record in PubChem BioAssay (EPA / NIEHS).

Molecules are shown by their SMILES. Inconclusive results are not listed. Activity calls are given as the source filed them. Rule for the calls: active = hit-call score of the fitted dose curve at least 0.9, where 1 is the maximum; inconclusive = response in the unintended direction; inactive = score below 0.9.

For the test, the target named is Hepatocyte nuclear factor 4-alpha (Homo sapiens) (UniProt P41235). The test can be described thus: ATG_HNF4a_TRANS: Attagene TRANS-FACTORIAL HepG2 Assay for human Hepatocyte Nuclear Factor 4 alpha (HNF4a) (AID 2282982). Conditions: HepG2 HNF4a transactivation reporter, mRNA readout. The procedure: ATG_TRANS is a cell-based, multiplexed-readout assay that uses HepG2, a human liver cell line, with measurements taken at 24 hours after chemical dosing in a 24-well plate.ATG_HNF4a_TRANS is one of 30 assay component(s) measured or calculated from the ATG_TRANS assay. It is designed to make measurements of mRNA induction, a form of inducible reporter, as detected with fluorescence intensity signals by Reverse transcription polymerase chain reaction (RT-PCR) and Capillary electrophoresis technology.Data from the assay component ATG_HNF4a_TRANS was analyzed into 1 assay endpoint. This assay endpoint, ATG_HNF4a_TRANS, was analyzed in the positive analysis fitting direction relative to DMSO as the negative control and baseline of activity. Using a type of inducible reporter, measures of mRNA for gain-of-signal activity can be used to understand the reporter gene at the transcription factor-level as they relate to the gene HNF4A. Furthermore, this assay endpoint can be referred to as a primary readout, because this assay has produced multiple assay endpoints where this one serves a reporter gene function. To generalize the intended target to other relatable targets, this assay endpoint is annotated to the nuclear receptor intended target family, where the subfamily is orphan.
Hepatocyte nuclear factor 4-alpha (Homo sapiens), sequence (P41235 whole entry, looked up): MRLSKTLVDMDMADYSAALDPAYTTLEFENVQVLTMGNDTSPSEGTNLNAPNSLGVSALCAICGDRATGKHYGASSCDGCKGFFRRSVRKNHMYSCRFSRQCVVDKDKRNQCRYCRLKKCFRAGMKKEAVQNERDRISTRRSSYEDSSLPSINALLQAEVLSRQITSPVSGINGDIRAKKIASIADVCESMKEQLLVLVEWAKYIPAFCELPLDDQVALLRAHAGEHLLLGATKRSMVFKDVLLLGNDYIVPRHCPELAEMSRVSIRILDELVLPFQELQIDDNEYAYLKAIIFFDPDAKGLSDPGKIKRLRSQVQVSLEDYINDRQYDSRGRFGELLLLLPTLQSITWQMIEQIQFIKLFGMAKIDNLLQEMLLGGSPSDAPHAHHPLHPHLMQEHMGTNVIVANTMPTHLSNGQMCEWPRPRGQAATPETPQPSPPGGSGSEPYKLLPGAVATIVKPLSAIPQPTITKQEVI
Human liver HepG2 cells are transiently transfected with multiple reporter transcription units (MRTUs) in 6-well plates using FuGene 6 reagent (Roche; 3 ml FuGene/1 mg DNA). The MRTU constructs are regulated by a cis-regulating element (promoter). […] A major difference between the CIS and TRANS system is that in CIS activities of endogenous TFs are measured, whereas the TRANS assay evaluates changes in activities of exogenous, chimeric NR-Gal4 proteins. […] At the end of 24 hour incubation, total RNA was isolated using TriZol reagent (Invitrogen). The isolated RNA is then reverse-transcribed using oligo(dT) primer and Mo-MLV reverse transcriptase (Invitrogen) with DNAse I (Ambion) treatment for 30 min. The one-tenth of the produced cDNA was amplified by PCR using Taq DNA polymerase (Invitrogen) and two reporter sequence-specific primers. The PCR products were fluorescently labeled by primer extension with 6-arboxyfluorescein (6-FAM) 5'-labeled reporter sequence-specific primer (2 min at 95 C, 20 s at 68 C and 10 min at 72 C) and these products were digested with 5U of HpaI (New England Biolabs) for 2h at 37 C. The fragments were purified using Qiaquick PCR columns (Qiagen), analyzed on an ABI 3130xL genetic analyzer (Applied Biosystems) with peak positions identified by using a set of X-rhodamine (ROX)-labeled MapMarker1000 molecular weight standards (BioVentures). The raw capillary electrophoresis data was processed using Attagraph software (Attagene).
On to `O=c1c(O)c(-c2ccc(O)cc2O)oc2cc(O)cc(O)c12`, for which the call was inactive. Regarding `c1ccc2sc(SSN3CCOCC3)nc2c1`, the compound was called inactive. Under `CC=C(C)C=CC=C(C)C` stands “inactive”. For `CCCCCCCCCCCCCC(=O)OC(C)C`, the result was inactive. In the case of `N#CC1(N)CCCCC1`, the outcome was inactive. Under `C=C[C@@]1(C)CC(=O)[C@]2(O)[C@@]3(C)[C@@H](O)CCC(C)(C)[C@@H]3[C@H](O)[C@H](OC(C)=O)[C@@]2(C)O1` stands “inactive”; under `CCCCOCC(C)O` (stereo not given), “inactive”; under `CCC(C)C(=O)OC` (stereo not given), “inactive”. Under `CCOC(=O)[C@H](O)[C@@H](O)C(=O)OCC` stands “inactive”; under `O=C(O)c1cc(O)c2ccccc2c1O`, “inactive”; under `CC(C)OC(=O)c1ccccc1`, “inactive”. Under `CCCCC(=O)O` stands “inactive”; under `C=C(C)C(=O)OCCCCCCCCCCCC`, “inactive”. Turning to `CC(C)=CCl`, the result was inactive. Next, `C=C(C)C1CC=C(C)C(OC(C)=O)C1` (stereo not given): “inactive”; `COc1ccc(C(=O)/C(Br)=C\C(=O)O)cc1`: “inactive”. Next, `CCCCNS(=O)(=O)c1ccccc1`: “inactive”; `COC(=O)c1ccccc1C`: “inactive”; `COc1ccc(-c2coc3cc(O)cc(O)c3c2=O)cc1`: “inactive”. Next, `O=S(=O)(O)c1ccc(Nc2nc(Nc3ccc(C=Cc4ccc(Nc5nc(Nc6ccc(S(=O)(=O)O)cc6)nc(N(CCO)CCO)n5)cc4S(=O)(=O)O)c(S(=O)(=O)O)c3)nc(N(CCO)CCO)n2)cc1`: “inactive”; `C=C[Si](OCCOC)(OCCOC)OCCOC`: “inactive”.

As to `CCCCC1C(=O)N(c2ccccc2)N(c2ccccc2)C1=O`, the outcome was inactive. Under `CC(=O)OCC=C(C)C` stands “inactive”; under `c1ccc2cnccc2c1`, “inactive”.

On to `CCCCNC(=S)NCCCC`, for which the result was inactive.

As for `CCCCCCCCCCCCCc1ccccc1`, the result was inactive. Under `CC(=O)OCc1ccccc1` stands “inactive”; under `CCCCCCCOC(=O)c1ccc(O)cc1`, “inactive”. Under `CC(C)c1cccc(C(C)C)c1N` stands “inactive”; under `C=CC(=O)OCCCCCCOC(=O)C=C`, “inactive”; under `CCOC(=O)OC(=O)OCC`, “inactive”. Under `Cc1cc(C)c(C=O)c(C)c1` stands “inactive”; under `CCCCCC1=CCCC1=O`, “inactive”. In the case of `CC12CCC(CC1)C(C)(C)O2`, the result was inactive. Next, `CCCCC(C=O)CC` (stereo not given): “inactive”; `C=CCNCC=C`: “inactive”. Under `CCc1cccc(C)c1N` stands “inactive”; under `CCCCC(CC)COC(=O)/C=C/c1ccc(OC)cc1` (stereo not given), “inactive”. On to `Cc1c(C(=O)c2c[nH]n(C)c2=O)ccc(S(C)(=O)=O)c1C1=NOCC1`, for which the call was inactive. Next, `CCC1(C)C(=O)N(Cl)C(=O)N1Cl` (stereo not given): “inactive”.
